Screens deposited in PubChem by National Center for Advancing Translational Sciences (NCATS).
D2 ag-1 = agonists of human D2 dopamine receptor. P14416. HEK293 T-REx D2 cells, calcium flux agonist mode. activation, % at 2 µM. 0.53% of 340,000 active. AID 485358;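 active = activation over 3 SD above normal in the single-dose calcium agonist read, cut at about 30% in these data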; note: 0% is about no effect
Target sequence (P14416 whole entry, looked up): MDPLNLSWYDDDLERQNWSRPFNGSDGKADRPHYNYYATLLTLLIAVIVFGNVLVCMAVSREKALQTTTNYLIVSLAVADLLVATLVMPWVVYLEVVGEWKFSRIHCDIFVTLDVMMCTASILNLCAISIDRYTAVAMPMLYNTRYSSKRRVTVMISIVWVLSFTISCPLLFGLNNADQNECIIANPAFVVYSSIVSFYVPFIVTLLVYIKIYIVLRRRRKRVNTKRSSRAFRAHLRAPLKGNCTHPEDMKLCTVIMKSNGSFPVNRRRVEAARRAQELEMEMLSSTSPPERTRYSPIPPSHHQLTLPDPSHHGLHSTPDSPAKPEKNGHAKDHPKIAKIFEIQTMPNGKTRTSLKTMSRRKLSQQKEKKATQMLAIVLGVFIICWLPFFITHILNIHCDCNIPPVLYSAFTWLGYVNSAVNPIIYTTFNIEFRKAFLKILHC
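Calcium-flux readout, 1 cycle/sec over 180 s following compound pin transfer, in inducible HEK293 Trex D2 cells (force-coupled); dopamine controls included. Positive calcium responses during this window marked compounds as potential agonists.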
D2 PAM-1 = positive allosteric modulators of human D2 dopamine receptor; P14416; DiscoveRx D2 beta-arrestin cells, luminescence, 90 min; 100% = 57 uM dopamine signal; potentiation, % (test concentration not listed); 0.23% of 360,000 active; AID 624464; in the data active = potentiation above about 50%; inconclusive = mostly about 30% to 49%
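D2 cells co-treated with compound plus 50 nM dopamine (EC20) for 90 min at 37 deg C to detect potentiation. Beta-arrestin recruitment was read as enzyme-fragment luminescence after 1 h at ambient temperature. Full response was set by 57 uM dopamine.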
D2 antagonist = antagonizes the human D2 dopamine receptor; P14416; HEK293 TREx D2 cells, calcium flux, dopamine EC80; inhibition, % at 10 µM; 2% of 340,000 active; AID 485344; in the data active = inhibition above about 30%; inactive = below that, where a call was filed; note: 0% is about no effect
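Antagonism is scored as inhibition of an EC80 dopamine-evoked calcium signal in a force-coupled, tetracycline-inducible HEK293 T-REx D2 line, with compound present 180 s before agonist.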
D2 PAM-2 = D2 dopamine receptor (human) potentiation; potentiation, % at 10 µM; HEK293 T-REx D2, calcium flux, EC20 dopamine potentiation; 0.34% of 340,000 active;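 active = potentiation over 3 SD above the plate norm, cut at about 30% in these data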; note: 0% is about no effect
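Using a no-wash calcium dye in inducible, force-coupled HEK293 Trex cells expressing D2, we tracked fluorescence each second for 180 s after compound, then for 180 s after EC20 dopamine to detect augmented signalling.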
D2 ag-2 = human D2 receptor agonism in beta-arrestin assay; P14416; activation, % (test concentration not listed); 0.084% of 360,000 active; DiscoveRx PathHunter D2 beta-arrestin, luminescence, 90 min; 100% = 57 uM dopamine signal; in the data active = activation above about 40%; inconclusive = between about 15% and that limit
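DiscoveRx PathHunter D2 beta-arrestin cells (2,100/well) attached overnight, then compound-stimulated 90 min at 37 C in HBSS/10 mM HEPES/0.1% Tween-20 buffer; beta-galactosidase complementation read by luminescence after 1 h at ambient temperature. Dopamine 57 uM final (EC100) as control.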
An asterisk follows results filed as active; ? = inconclusive; . = no result shown; ! = not active in a repeat. Compounds with a hit are over-represented: about 2.4% of the library has one in this group of screens.

SMILES | D2 ag-1 | D2 PAM-1 | D2 antagonist | D2 PAM-2 | D2 ag-2
O=C(c1ccc2c3c(cccc13)CC2)C1CCCN(Cc2ccc(OCCO)cc2)C1 (stereo unspecified) | 0 | -5 | 31* | -32 | 0
COc1ccc(NC(=O)CN(C)C(=O)c2csc3c2CCCC3)cc1 | 0 | -19 | 13 | -6 | -6
COc1ccc(CCNC(=O)CSC2=NS(=O)(=O)c3cc(Cl)ccc3N2)cc1OC | 0 | 1 | 0 | -1 | -5
CCn1c(=O)cc(OCC(=O)NCCCN2CC(C)CC(C)C2)c2ccccc21 (stereo unspecified) | 0 | -26 | 58* | -18 | -2
COc1ccc(-c2cc([N+](=O)[O-])ccc2OCC(=O)N(C)CC(=O)Nc2ccc(C)cc2)cc1 | -1 | -26 | -5 | -3 | -4
CCOC(=O)c1ccccc1NC(=O)CSc1nccn1C | 1 | -21 | -1 | 53* | -2
Cc1cccc(NC(=O)Cn2nnc(-c3nc(-c4ccncc4)no3)c2N)c1 | 2 | . | . | 7 | .
O=C(CCN1CCN(c2ccccc2F)CC1)c1ccc(Br)cc1 | 10 | -13 | 34* | -18 | 1
Oc1ccc(/C=N/N2CCOCC2)c(O)c1O | . | 54* | . | -3 | ?
CCn1c(SCC(=O)Nc2cc3oc4ccccc4c3cc2OC)nnc1-c1cccs1 | 37* | 0 | 45* | -15 | 12
CN(C)c1ccc(C(=O)Nc2sc(Nc3ccccc3)nc2C(N)=O)cc1 | 1 | . | . | 10 | .
CC(C)(C)c1ccc(/C=N/NC(=O)c2ccccn2)cc1 | 1 | -6 | 3 | -14 | -4
Cc1ccc(-c2nc3ncccc3o2)cc1NC(=O)c1ccc(-c2ccc(Cl)cc2)o1 | 0 | . | . | -1 | .
COc1cc(C2NC(=O)NC(C)=C2C(=O)OCc2ccc(C)cc2)cc(OC)c1O (stereo unspecified) | 1 | -3 | -6 | 23 | 0
CCc1ccc(C(=O)N/N=C/c2ccc(Cl)cc2Cl)nc1 | 1 | . | 73* | -18 | .
CCOC(=O)C1CCN(C(c2ccccc2OC)c2c(O)cc(C)n(CCOC)c2=O)CC1 (stereo unspecified) | 0 | . | . | 9 | .
Cc1ccc(NC(=O)CN2CCCCCC2)cc1Br | 4 | -7 | 42* | -31 | 0
O=C(COC(=O)c1ccc(S(=O)(=O)NCc2ccco2)cc1)NCc1ccc(F)cc1 | 0 | -1 | -11 | 64* | 4
CCOC(=O)c1c(SCC(=O)Nc2nc3ccccc3s2)nc(=O)[nH]c1C | 1 | . | . | 0 | .
CCc1nc2c(OCc3c(C)noc3C)cccn2c1N(C=O)Cc1ccc(OC)cc1 | . | 7 | . | . | 12
Cc1csc(=O)n1CCC(=O)OCC(=O)Nc1ccc(S(N)(=O)=O)cc1 | -1 | 1 | 54* | 2 | 0
CCOC(=O)c1nn(C)c2[nH]c(=O)n(C)c(=O)c12 | . | 1 | . | . | -3
NC(=Nc1ccc(Cl)cc1)c1ccccc1 | 29 | 1 | 34* | -13 | 0
Fc1ccc(-n2cc(CNCCc3ccccn3)c(-c3ccccc3Cl)n2)cc1 | -3 | -16 | 79* | -31 | 4
CC(C)CNC(=O)C1CCCN(C(=O)NCc2ccccc2)C1 (stereo unspecified) | -2 | -8 | -13 | -2 | 2
SMILES | D2 ag-1 | D2 PAM-1 | D2 antagonist | D2 PAM-2 | D2 ag-2
COc1ccc(N(CC(=O)Nc2cc(C)cc(C)c2)S(=O)(=O)c2ccccc2[N+](=O)[O-])c(OC)c1 | 0 | -4 | 53* | 9 | 1
O=C(Nc1ccc(S(=O)(=O)NC2=NCCCCC2)cc1)c1cccs1 | . | 1 | . | . | -3
CSc1cccc(CN2CCN(CCC(C)C)C(CCO)C2)c1 (stereo unspecified) | 1 | -23 | 59* | -16 | 0
CCn1c2ccccc2c2cc(/C=N/NC(=O)c3cccc(C)c3)ccc21 | 1 | 8 | -12 | 8 | 1
COc1ccc(-c2cc(=O)oc3c4c(ccc23)OCN(Cc2ccccc2)C4)cc1 | . | . | . | -12 | .
CSc1cccc(CN2CCN(Cc3ccccc3)C(CCO)C2)c1 (stereo unspecified) | -3 | -8 | 39* | -35 | -2
COc1ccc(CCNC(=O)Cn2cc(C(=O)c3ccccc3)c(=O)c3ccc(C)nc32)cc1OC | 0 | . | . | -3 | .
COc1cccc(CN(C)C(=O)CNC(=O)c2cccs2)c1OC | 1 | 0 | 38* | -1 | -7
COc1cc(C(=O)O/N=C2\C=CC(=O)C=C2C)cc(OC)c1OC | 1 | 0 | 50* | 6 | 1
Cc1cc(C)nc(SCCCNCc2ccc(Br)cc2)n1 | 1 | -8 | 59* | -29 | -2
COc1ccccc1C(=O)Nc1ccnn1C1CCN(Cc2cc(C)c(C)cc2C)CC1 | 0 | -36 | 53* | -23 | -6
O=C1CN(C(=O)COc2ccc(Cl)cc2Cl)c2ccccc2N1 | 1 | 3 | 30* | -4 | -2
CC(C)(O)[C@@H]1CC(=O)[C@]2(C)[C@H](CC[C@@]3(C)[C@H](c4ccoc4)OC(=O)[C@H]4O[C@]432)[C@@]1(C)/C=C\C(=O)O | -1 | -5 | 5 | -2 | -1
CC1=C(C)CC(C(=O)Nc2nc(-c3ccc(C)cc3C)c(C)s2)C(C(=O)O)C1 (stereo unspecified) | 0 | 60* | -8 | -5 | 4
COc1ccc2c(c1)c1c(c(=O)n(-c3ccccc3C)c(=O)n1CC(=O)NCc1ccc(C)cc1)n2C | 1 | . | . | -4 | .
CN(C(=S)Nc1cccnc1)c1ccc(O)cc1 | . | 64* | . | . | 11
O=C(C1CCN(CC2CC=CCC2)CC1)N(CCc1ccccc1)Cc1ccccc1 (stereo unspecified) | -1 | -15 | 26 | -18 | 3
Cc1cccc(NC(=S)NC(NC(=O)c2ccco2)C(Cl)(Cl)Cl)c1 (stereo unspecified) | 1 | -29 | 30* | -24 | 0
CCc1ccc(CNC(=O)c2ccc(CSc3nc4ccncc4n3Cc3ccccc3)cc2)cc1 | 1 | . | . | 10 | .
CC1(C(=O)OCC(=O)NCc2ccc(Cl)cc2)CC1(Cl)Cl (stereo unspecified) | . | -4 | . | . | -5
CCc1nc2c(c(=O)c3ccccc3n2C)c(=O)n1C1CCCCCC1 | 58* | -13 | 25 | -10 | -1
Nc1ccc2oc(-c3ccccn3)nc2c1 | 0 | 0 | -3 | 50* | -3
CCc1ccc(NC(=O)CN(C)S(=O)(=O)c2ccc3c(c2)c(=O)n(C)c(=O)n3C)cc1 | 0 | . | . | 11 | .
Cc1ccc(C)c(C(=O)COC(=O)C(C)N2C(=O)C3C4CCC(C4)C3C2=O)c1 (stereo unspecified) | 1 | -11 | 26 | -7 | -10
COc1ccccc1N1CCN(C(=O)c2cn(C)c3ccc(S(=O)(=O)N4CCOCC4)cc3c2=O)CC1 | 1 | -5 | 1 | 17 | 1
CCOC(=O)c1c(C)[nH]c(C)c1S(=O)(=O)NCC1CCN(Cc2ccccc2F)CC1 | 1 | -20 | -3 | -24 | 4
Clc1cccc(N2CCN(c3nc4ccccc4c4nc(-c5cccnc5)nn34)CC2)c1 | 0 | . | . | -2 | .
